From PubChem BioAssay
GRP78 ERSR act – ER stress response induction in glioma; 420,000 compounds, 0.02% hits; AID 602332; U87-MG GRP78 promoter luciferase reporter, 16 h; Potency, µM, most hits filed as activators; further: series mostly up to about 76 µM; nearly all actives have a fitted effect of over 35% in size
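ERSR induction read as luciferase luminescence (Bright-Glo, 10 min at room temperature) in stably transfected human U87-MG glioma cells exposed to compounds for 16 h, using GRP78 as sensor.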
Nrf2 activator – activators of Nrf2 (ARE) signaling | AREc32 ARE-luciferase reporter (MCF7-derived line), luminescence, 24 h | Potency, µM (titrated, usually from 46.1 µM), usual class: activators | 410,000 compounds, 0.31% hits | AID 624171; further: nearly all actives have a fitted effect of over 65% in size
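AREc32_Fluc, 1000 cells/well, OPTI-MEM + 5% FBS, o/n 37 deg C 5% CO2; 23 nL cpd by pin tool, 24 hr; Steady-Glo 30 min RT, luminescence.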
D3 antag – antagonists of human D3 dopamine receptor. D3R cells, DiscoveRx beta-arrestin luminescence, antagonist mode; active compounds read low. max response, negative = inhibition, %. 360,000 compounds, 2.5% hits. P35462; in the data active means max response below about -50%; inconclusive means no clear call, values can overlap the other calls
Target sequence (P35462 whole entry, looked up): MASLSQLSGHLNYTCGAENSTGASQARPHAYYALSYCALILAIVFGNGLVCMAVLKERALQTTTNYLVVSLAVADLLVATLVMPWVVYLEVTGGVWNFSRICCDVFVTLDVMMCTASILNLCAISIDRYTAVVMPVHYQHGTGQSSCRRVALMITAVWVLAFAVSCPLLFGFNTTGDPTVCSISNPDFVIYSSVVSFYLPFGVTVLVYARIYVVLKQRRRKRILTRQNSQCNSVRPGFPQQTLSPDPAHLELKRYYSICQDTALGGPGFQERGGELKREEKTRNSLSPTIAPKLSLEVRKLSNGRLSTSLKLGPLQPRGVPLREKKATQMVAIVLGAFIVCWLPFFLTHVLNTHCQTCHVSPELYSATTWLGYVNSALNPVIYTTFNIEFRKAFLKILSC
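Cells plated overnight at 1500 cells/well, then exposed to library compounds with dopamine controls for 90 minutes at 37 degrees C. DiscoveRx reagent added for 30–60 minutes at room temperature; luminescence read, quantitative HTS format.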
D3 ag – agonists of human D3 dopamine receptor; P35462; 410,000 compounds, 0.58% hits; AID 652048; max activation, %; D3R DiscoveRx beta-arrestin cells, luminescence, 90 min; in the data active means max activation above about 30%
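Cells at 1500/well, incubated overnight, then treated with pinned compounds (dopamine as control) for 90 min at 37 degrees C. DiscoveRx reagent added for 30 - 60 minutes at room temperature; luminescence read.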
Each line names hits and unclear results; the compound was inactive in the other large screens. Compounds with a hit are over-represented: about 3% of the library has one in this group of screens. Unless noted, the call rests on the fitted dose curve; in most records, active means well fitted curve in the direction sought with a large enough effect; inconclusive means small, poorly fitted or top-dose-only effect, or another doubt; inactive means no such curve, though single readings can be large; an effect the other way counts as inactive or inconclusive.

Cc1cc(C)c2sc(NC(=O)c3ccc([N+](=O)[O-])o3)nc2c1	Nrf2 activator 7.9µM, D3 antag inconclusive
Clc1ccc(Cl)c(-c2ccc(/C=N/c3ncn[nH]3)o2)c1	D3 ag 32
O=C(/C=C/c1cccc(Br)c1)NC1CCN(Cc2ccccc2)CC1	D3 antag -60.8
Cc1cc(C)c2oc(-c3ccc(C)c(NC(=O)/C=C/c4ccco4)c3)nc2c1	Nrf2 activator 5.62µM (no result: D3 antag)
Oc1ccccc1N1CCN(c2ncnc3scc(-c4ccc(F)cc4)c23)CC1	none
O=C1CC(C(=O)N2CCCC(c3nc(-c4ccncc4)ncc3-c3ccccc3)C2)C2(CCCCC2)O1 (configuration not stated)	none (no result: Nrf2 activator, D3 antag, D3 ag)
COCCCNc1ncnc2sc(C(=O)N3CCCCC3)c(C)c12	none (no result: Nrf2 activator, D3 antag, D3 ag)
Nc1ncnc2c1ncn2[C@@H]1O[C@H](CNCc2ccc(-c3cc(C(F)(F)F)ccc3Cl)o2)[C@@H](O)[C@H]1O	D3 antag -76
CC(C)Oc1ccccc1C1CC(=O)Nc2cc3c(cc21)OCCO3 (configuration not stated)	D3 ag 36
CCC(C)Sc1cccc(-c2nc3ccc(C)cn3c2NCc2ccccc2)c1 (configuration not stated)	none
CCOC(=O)C1(Cc2ccccc2)CCN(Cc2cnn(CC)c2)CC1	none
NCCOc1ccccc1Cc1ccccc1	D3 antag -64
CCCCn1c(=N)n(CC(=O)c2ccco2)c2ccccc21	none
O=C1OC(c2ccccc2)=C/C1=C\N1CCOCC1	D3 antag inconclusive
O=C(CCN1C(=O)c2ccccc2C1=O)NCc1ccco1	none
CCOC(=O)COc1ccc2c(C)c(CCN(CC)CC)c(=O)oc2c1	none (no result: Nrf2 activator, D3 antag)
O=C(CCN1CCCCC1)c1ccccc1	none
CCn1c(=N)n(CC(=O)c2ccco2)c2ccccc21	Nrf2 activator 10µM
C/C=C/CSc1nc2c(c(=O)[nH]c(=O)n2C)n1CCC	none
CN(C)S(=O)(=O)N(CC(=O)Nc1ccccc1)c1ccccc1	D3 antag -54
Cc1cc(C)c2c(n1)sc1c(=O)n(Cc3ccccc3Cl)nnc12	D3 antag -51
Cn1c(Cl)c(/C=N/OC(=O)c2ccc(Cl)cc2)c2ccccc21	D3 antag -69.4
CCN(c1ccccc1)S(=O)(=O)c1ccc(C(=O)NCC(c2cccs2)N(C)C)cc1 (configuration not stated)	D3 antag -51.9
Cc1cnc(SCC2CCCO2)nc1C1CCCN(C(=O)C2=NNC(=O)CC2)C1 (configuration not stated)	none (no result: Nrf2 activator, D3 antag, D3 ag)
O=C1CCCc2[nH]c(=O)c(C(=O)NCc3ccccc3)cc21	none (no result: Nrf2 activator, D3 antag, D3 ag)
NC(=O)CC(NC(=O)Cc1cccc2ccccc12)c1ccc(NCc2ccccc2)c([N+](=O)[O-])c1 (configuration not stated)	D3 antag -51
Fc1ccc(C(c2ccc(F)cc2)N2CCN(CC=Cc3ccccc3)CC2)cc1	none (no result: Nrf2 activator, D3 antag, D3 ag)
Cc1ccc(C2NC(=O)NC3=C2CCc2ccccc23)cc1 (configuration not stated)	D3 antag -86
Cc1cccc(N(CC(=O)Nc2ccc(CC#N)cc2)S(C)(=O)=O)c1	none
COc1cc(/C=C2\N=C(C)OC2=O)cc(OC)c1OC	none
CC(c1ccon1)N(C)C(=O)c1cnn(-c2ncc3c(n2)-c2ccccc2CC3)c1C1CC1 (configuration not stated)	none (no result: Nrf2 activator, D3 antag, D3 ag)
C=CCSc1nccc(-c2cc(Cl)sc2Cl)n1	Nrf2 activator 10µM
Cc1nnc(NC(=O)c2ccc(S(=O)(=O)N(C)Cc3ccccc3)cc2)o1	D3 antag -72
CCc1nnc(NC(=O)c2ccc(S(=O)(=O)N(CC(C)C)CC(C)C)cc2)o1	D3 antag -107
O=C(/C=C/Nc1ccccc1O)c1ccco1	Nrf2 activator 11µM
Cc1cc(Cl)ccc1OCC(=O)OC(C)C(=O)NC(N)=O (configuration not stated)	D3 ag 46
COc1cccc(CN2CCN(Cc3ccc4c(c3)OCCO4)CC2CCO)c1 (configuration not stated)	none
CN1CCN(c2ccc(CNC(=O)c3cccc4c(-c5ccc(F)c(F)c5)coc34)cc2)CC1	D3 antag -83
O=C(/C=C/Nc1ccc(Br)cc1F)c1ccco1	Nrf2 activator inconclusive
NC[C@@H]1O[C@@H](O[C@H]2[C@@H](O)[C@H](O[C@@H]3[C@@H](O)[C@@H](N)C[C@H](N)[C@H]3O[C@H]3O[C@H](CN)[C@@H](O)[C@@H](O)[C@H]3N)O[C@H]2CO)[C@H](N)[C@@H](O)[C@@H]1O	none (no result: Nrf2 activator, D3 antag, D3 ag)
COc1ccccc1C1CN(CCNC(=O)c2sccc2Cl)Cc2ccccc2O1 (configuration not stated)	none (no result: Nrf2 activator, D3 antag, D3 ag)
CCC(C)NCCCOc1ccc(Cl)cc1C(C)(C)C (configuration not stated)	D3 antag -68.9
Cc1ccc(CN2CCCn3nc(C(=O)NCC(C)c4ccccc4)cc3C2=O)cc1 (configuration not stated)	none (no result: D3 antag)
Cc1cc(Cl)ccc1NC(=O)C1CCN(S(=O)(=O)c2ccc3[nH]c(=O)ccc3c2)CC1	none (no result: D3 antag)
CC[C@H]1OC(=O)[C@H](C)[C@@H](O[C@H]2C[C@@](C)(OC)[C@@H](O)[C@H](C)O2)[C@H](C)[C@@H](O[C@@H]2O[C@H](C)C[C@H](N(C)C)[C@H]2O)[C@](C)(O)C[C@@H](C)/C(=N\OCOCCOC)[C@H](C)[C@@H](O)[C@]1(C)O	none (no result: GRP78 ERSR act, Nrf2 activator, D3 antag)
O=C(COC(=O)c1cccnc1Cl)NC(=O)c1ccc(OC(F)F)cc1	D3 antag -53
COc1ccc2nc(N(CCN(C)C)C(=O)c3ccc4ccccc4c3)sc2c1	D3 antag -63
CC(=O)Oc1ccc(C(=O)O)cc1OC(C)=O	none
N#CCCn1c2ccccc2c2nc3ccccc3nc21	D3 antag -51.8
CC1(c2nc3ccccc3[nH]2)c2ccccc2C(=O)N1Cc1ccccc1 (configuration not stated)	D3 antag -55 (no result: GRP78 ERSR act)
COc1ccc(OC)c(C2C3CN(C(C)C)CC=C3C(C#N)=C(N)C2(C#N)C#N)c1 (configuration not stated)	D3 antag -59
O=C(Nc1ccccn1)c1ccc(Br)s1	Nrf2 activator 15.8µM
O=C(O)/C=C/C(=O)c1c(-c2ccccc2)[nH]c2ccccc12	Nrf2 activator 10µM
O=C(NC1CCN(Cc2ccccc2)CC1)c1ccc2c(c1)OCCCO2	D3 antag -56.7
CCc1ccc(S(=O)(=O)/N=C2/C=C(Sc3ncn[nH]3)C(=O)c3ccccc32)cc1	D3 antag -80
CCN1CCCC1CN(Cc1cc2ccc(C)cc2[nH]c1=O)C(=S)Nc1ccc(F)cc1 (configuration not stated)	D3 antag -82
CN(C)CCN(C(=O)c1ccc2ccccc2c1)c1nc2ccc(Br)cc2s1	D3 antag -55
CC(NC(=O)c1ccco1)c1nnc2n1CCN(Cc1cccc(Cl)c1)CC2 (configuration not stated)	none (no result: Nrf2 activator, D3 antag, D3 ag)
COc1ccc(S(=O)(=O)Nc2cc(C)cc(C)n2)c2ccccc12	none
COc1ccc(OC)c(-c2ccnc(-n3ncc(C(=O)N4CCN(CCO)CC4)c3C3CC3)n2)c1	none (no result: Nrf2 activator, D3 antag, D3 ag)
COc1ccc(-c2cc(C(=O)N3CCc4c(cnc(C)c4CNC(=O)c4ccsc4)C3)[nH]n2)cc1	none (no result: Nrf2 activator, D3 antag, D3 ag)
